Assay results taken from paper PMC4336329 (PLoS ONE, 2015).
The whole screen tested about 310,000 compounds, of which about 14,000 (4.5%) showed an effect of 50% or more. Effects have a minus sign here. The full list was thinned out, with strong results kept by preference.

Each molecule was assayed against human ether-à-go-go-related gene (hERG) potassium channel (human, UniProt Q12809) (assay: primary screen, population patch clamp on CHO cells stably expressing hERG; higher = less effect of the substance).
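Also: peak tail current of the secondary pulse compared with the same well before compound.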

Sequence of human ether-à-go-go-related gene (hERG) potassium channel (Q12809 whole entry, looked up): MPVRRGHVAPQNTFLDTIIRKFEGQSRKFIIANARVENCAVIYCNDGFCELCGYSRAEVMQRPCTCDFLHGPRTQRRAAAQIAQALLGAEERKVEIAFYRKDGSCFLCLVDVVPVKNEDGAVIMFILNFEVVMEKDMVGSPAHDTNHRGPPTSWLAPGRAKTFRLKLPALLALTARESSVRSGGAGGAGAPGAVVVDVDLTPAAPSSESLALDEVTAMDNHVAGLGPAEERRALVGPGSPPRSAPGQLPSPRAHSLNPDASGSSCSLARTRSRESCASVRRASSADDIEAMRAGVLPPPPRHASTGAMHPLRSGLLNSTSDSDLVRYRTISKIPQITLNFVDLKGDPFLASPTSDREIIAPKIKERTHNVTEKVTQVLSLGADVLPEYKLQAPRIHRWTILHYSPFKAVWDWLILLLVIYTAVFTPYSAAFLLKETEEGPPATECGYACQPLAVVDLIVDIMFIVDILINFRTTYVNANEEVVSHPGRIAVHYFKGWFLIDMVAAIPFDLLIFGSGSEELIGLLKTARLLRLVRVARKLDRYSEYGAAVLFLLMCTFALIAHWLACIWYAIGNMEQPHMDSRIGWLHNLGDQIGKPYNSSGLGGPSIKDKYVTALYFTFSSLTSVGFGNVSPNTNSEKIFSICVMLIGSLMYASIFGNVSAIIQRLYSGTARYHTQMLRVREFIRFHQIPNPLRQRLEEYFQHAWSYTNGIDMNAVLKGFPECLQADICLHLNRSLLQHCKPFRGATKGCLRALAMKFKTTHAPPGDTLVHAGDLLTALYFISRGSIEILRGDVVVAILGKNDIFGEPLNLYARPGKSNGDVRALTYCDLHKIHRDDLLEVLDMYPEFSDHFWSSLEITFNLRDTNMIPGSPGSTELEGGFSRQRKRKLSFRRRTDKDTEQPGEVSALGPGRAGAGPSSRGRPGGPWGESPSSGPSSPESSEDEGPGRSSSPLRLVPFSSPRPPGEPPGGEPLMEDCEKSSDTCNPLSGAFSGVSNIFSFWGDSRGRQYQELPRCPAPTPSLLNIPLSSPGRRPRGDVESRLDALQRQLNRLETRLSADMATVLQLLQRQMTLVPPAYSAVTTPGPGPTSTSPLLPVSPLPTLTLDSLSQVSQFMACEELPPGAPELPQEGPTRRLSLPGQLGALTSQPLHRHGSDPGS

SMILES | hERG current change (%, negative = inhibition) at 10uM [%]
Cc1ccc2c(CN3CCCCC3)cc(=O)oc2c1 | -16.1
CC(=O)Nc1ccc(C(=O)N/C(=C/c2ccccc2)C(=O)N2CCCCC2)cc1 | 4.57
CSc1ncccc1C(=O)NCc1ccccc1Cl | -7.25
Cc1ccc(C(=O)CSc2nnc(-c3ccncc3)n2C)cc1 | -3.2
O=[N+]([O-])c1cc(C(F)(F)F)ccc1Oc1cccnc1[N+](=O)[O-] | -7.06
COc1ccc(NC(=S)N/C(=N/CS(=O)(=O)c2ccccc2)c2ccccc2)cc1 | -53
CCOc1ccc(/C(O)=C2/C(=O)C(=O)N(CC3CCCO3)C2c2ccco2)cc1 (stereo not shown) | 14.2
O=C(Cc1cn2ccsc2n1)Nc1cccc2cnccc12 | 9.76
CN(CCOc1ccccc1)C(=O)c1cc(S(=O)(=O)N2CCCCC2)ccc1Cl | -42.7
Cc1ncc(CN2CCCC(C(=O)Nc3ccc(-c4cccc(F)c4)cc3)C2)s1 (stereo not shown) | 1.64
COc1cc(OC)cc(C(=O)OCC(=O)NCc2ccc3c(c2)OCO3)c1 | 12.9
Cc1nn(CC(=O)NCCCN2CCC(Cc3ccccc3)CC2)c(=O)c2cc(-c3ccccc3)nn12 | -77
Cc1c(Cl)c([N+](=O)[O-])nn1CC(=O)N1CCCC1 | -4.86
COc1ccc(-n2c(C)cc(/C=C3/SC(=S)N(C)C3=O)c2C)cc1 | 20.7
COc1ccc(N(CC(=O)N2CCN(C)CC2)S(=O)(=O)c2cc(C)ccc2OC)cc1Cl | -60.3
O=C(COc1ncnc2sccc12)N1CCc2ccccc2C1 | 0.518
CCOC(=O)CC(C#N)c1cn(C)c2ccccc12 (stereo not shown) | -17.8
O=C(O)C1C2CCC(C2)C1C(=O)NCc1ccccn1 (stereo not shown) | 16.1
O=C(Nc1cccc(Cl)c1)Nc1cc(S(=O)(=O)N2CCOCC2)ccc1N1CCCC1 | -38.9
COc1ccc(NS(=O)(=O)c2ccc(-c3cnc(C4CC4)o3)cc2)cc1OC | 14.6
CCc1c(C)nc2cc(-c3cc(OC)cc(OC)c3)nn2c1N1CCCC1 | -2.11
O=C(Cc1ccccc1F)Nc1ccc(SC(F)F)cc1 | 14

SMILES | hERG current change (%, negative = inhibition) at 10uM [%]
COc1cccc(OC)c1OCCCCN1CCCC1 | -2.47
Cc1cccc(OCC(O)Cn2ccnc2C)c1 (stereo not shown) | -9.12
CCN(CC)CCCNC(=O)c1cc(-c2ccc(Cl)cc2)on1 | -63.4
Cc1ccc(C(=O)c2oc3ccc(Cl)cc3c2NC(=O)CN2CCN(C)CC2)cc1 | -74.3
O=C(COc1ccccc1)Nc1nc2c(s1)CCCC2 | -20.3
Cc1ccc(/C=C/C(=O)O)cc1S(=O)(=O)N(CCO)CCO | 8.09
Cc1ccc2c(c1)c1nc3ccccc3nc1n2C | 21.3
Cc1ccc(C)c(SCC(=O)NNC(=O)c2csc(N3CCOCC3)n2)c1 | -55.1
Cc1ccc(S(=O)(=O)N(C)c2ccc(OCC(=O)NCc3ccco3)cc2)cc1 | -44.8
CNCCc1ccc(OC)c(OC)c1 | 19.4
COc1ccc(OC)c(C(=O)Cn2nnc3ccccc3c2=O)c1 | 9.14
CCOC(=O)N1CCN(C(=O)CSCC(=O)Nc2nc(-c3ccccc3)cs2)CC1 | -50.5
Cc1ccccc1-n1c(SC(C)C(N)=O)nnc1-c1cccnc1 (stereo not shown) | -6.92
COc1ccc(CC(=O)N/N=C/c2ccc(-c3cccc(C(=O)O)c3)o2)cc1OC | 3.33
Cc1cc(C)nc(SCc2nc3nc(C)cc(C)n3c2Br)n1 | -22.6
COc1ccc(NC(=O)Cc2ccccc2)cc1 | 4.36
CC(C)(C)C(=O)O/N=C(\N)c1ccc([N+](=O)[O-])s1 | 20.7
CCOc1ccc(OCC(=O)Nc2ccc(OC)cc2[N+](=O)[O-])cc1 | 3.3
CC1CCN(CC(=O)Nc2cccc([N+](=O)[O-])c2)CC1 | 3.53
O=C(CN1CCN(CC(=O)Nc2ccccn2)CC1)Nc1ccccn1 | -36
CCOc1ccc(NC(=O)C(CC(=O)O)Cc2ccc(Br)cc2)cc1 (stereo not shown) | 11.1
OCCNc1c2ccccc2nc2ccccc12 | -31

SMILES | hERG current change (%, negative = inhibition) at 10uM [%]
CCc1cccc(NC(=O)CNC(=O)N2CC(=O)Nc3ccccc32)c1 | -8.55
O=C(c1cn(Cc2ccccc2)nc1-c1cccnc1)N1CCN(Cc2c(F)cccc2Cl)CC1 | -4.33
Cc1ccc(Sc2ccc(C(=O)N3CCOCC3)cc2[N+](=O)[O-])cc1 | -32.3
Cn1c2ccccc2c2cc(C(=O)NNS(=O)(=O)c3ccc(F)cc3)sc21 | -5.97
COc1ccccc1NC(=O)CSc1nnc(CNC(=O)COc2ccc(Cl)cc2)o1 | -43.7
Cc1ccc(NC(=O)Cn2cnc3ccccc32)cc1C | -3.44
CN(C)C=O.Cc1ccc(S(=O)(=O)N(C)C)cc1NC(=S)Nc1ccc2[nH]c(=O)[nH]c2c1 | 76.2
Cc1ccc(NC(=S)N(CCN2CCCCC2)Cc2ccco2)cc1C | -80.3
Cc1ccc(C(=O)NC2CCSC2=O)cc1 (stereo not shown) | 7.89
O=C(Nc1cccc(F)c1)c1ccc(S(=O)(=O)NCC2CCCO2)cc1 (stereo not shown) | -12.2
CCOC(=O)C1(Cc2ccccc2)CCCN(Cc2ccncc2)C1 (stereo not shown) | -17.4
COc1ccccc1NC(=O)c1sc2nc(-c3ccco3)ccc2c1N | 1.24
CCOc1ccccc1C(=O)NCC(=O)NC(C)c1ccc(-n2ccnc2)cc1 (stereo not shown) | -70.9
O=C1CCCC2=C1C(c1ccc(O)c(Br)c1)C1=C(CCCC1=O)N2c1ccccc1 | -33
CCOC(=O)c1n[nH]n(-c2cc(Cl)cc(Cl)c2)c1=O | 25.7
O=C(CCc1nnc(CCCCc2ccccc2)o1)N1CCCCC1CCO (stereo not shown) | -1.73
Cl.OC(CNCc1ccc(-c2ccccc2)cc1)c1ccccc1 (stereo not shown) | -16.1
Cn1c(CN2CCOCC2)nc2cc(NC(=O)c3ccc(Cl)cc3)ccc21 | -34.2
Cc1ccc(Oc2nn[nH]n2)cc1 | 0.395
CCn1c(CNC(=O)c2ccc(OC)c(OC)c2)nnc1SCC(=O)c1ccc(OC)cc1 | -0.747
Cc1ccc(-c2nnn(CC(=O)N(Cc3ccco3)C(C(=O)NC(C)(C)C)c3cccs3)n2)o1 (stereo not shown) | -19.2
COc1ccc(/C=C/c2cc[n+](C(=O)Cc3ccccc3)cc2)cc1.[Cl-] | -51.2

SMILES | hERG current change (%, negative = inhibition) at 10uM [%]
CCOc1ccc(NC(=O)Nc2cc(C(=O)O)ccc2N2CC3CC(C2)c2cccc(=O)n2C3)cc1 (stereo not shown) | 12.4
Cc1cccc(-n2[nH]c3c4c(ccc3c2=O)C(=O)c2ccccc2C4=O)c1 | 4.95
Cc1ccccc1N1CCN(C(=S)c2ccc(-c3ccc([N+](=O)[O-])cc3)o2)CC1 | 20.2
Fc1ccc(C2CCCN2Cc2nc(Cc3ccccc3)no2)cc1 (stereo not shown) | -15.2
Cc1ccc(NC(=O)CSc2nc3ccccc3c(=O)n2CCCC(=O)NCC2CCCO2)cc1 (stereo not shown) | -0.641
Oc1c(C(c2cccs2)N2CCN(c3cccc(Cl)c3)CC2)sc2ncnn12 (stereo not shown) | -26.5
COc1cc(C(=O)N/N=C/c2ccc(OC(=O)c3ccccc3Cl)c(OC)c2)ccc1O | 13.4
O=C(C1CCC1)N1CCN(c2ccccc2)CC1 | 13.6
NC1=NC[C@H](Cc2ccc(O)cc2)N1CCCCC1CCCCC1 | -50.2
CCNC(=O)CSc1nnc(-c2ccccc2)n1-c1ccc(OCC)cc1 | -62.8
CCN(CC)CCn1c(=N)n(CC(O)COc2cccc(C)c2)c2ccccc21.Cl (stereo not shown) | -65.2
O=C(Nc1ccnn1C1CCN(Cc2cccc(OCCO)c2)CC1)C1CC1 | 0.219
Cc1ccc(S(=O)(=O)N2CCN(C(=O)c3ccco3)CC2)cc1 | 1.15
CCc1ccc(-c2cc(C(F)(F)F)n3nc(C(=O)Nc4cnn(Cc5ccccc5C)c4)cc3n2)s1 | 5.41
Cc1ccc(C(=O)N(C)CCOc2ccccc2)cc1S(=O)(=O)N1CCCCC1 | -51.4
C=CCNC(=S)N1CCC(Cc2ccccc2)CC1 | -25.9
Cc1[nH]c2ccccc2c1C(=O)C(=O)N1CCC2(CC1)OCCO2 | 7.95
CCOC(=O)CN1C(=O)SC(Nc2ccc(C)cc2)C1=O (stereo not shown) | 27.1
CC1(C)Cc2c(sc(NC(=O)c3ccc(S(=O)(=O)N4CCCC4)cc3)c2C#N)C(C)(C)N1 | -8.79
COc1ccccc1CN1C[C@@H]2C[C@@H](c3ccccc3C)N3CCC[C@@]23C1=O | 17.4
COc1ccc(NC(=O)CSCC(=O)N(C)CC(=O)Nc2ccc(Cl)c(C(F)(F)F)c2)cc1 | -68.6
COCCCn1c(=N)c(C(=O)NCC2CCCO2)cc2c(=O)n3cccc(C)c3nc21 (stereo not shown) | -73.1
